The assay deals with Hexokinase HKDC1 (Homo sapiens) (UniProt Q2TB90). The assay is described as follows: compounds raising human HKDC1 activity – biochemical, single concentration, confirmation (AID 504708). The conditions noted are these: recombinant HKDC1, G6PDH/diaphorase resazurin fluorescence; at 20 µM; active compounds read low.

We go through two compounds from PubChem BioAssay AID504708 (Sanford-Burnham Center for Chemical Genomics, 2011).

Molecules are shown by their SMILES. The list shows a part of the results. Values without a mark were called inactive. Activity calls are given as the source filed them.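 The calls were made as follows: active = inhibition at or below a set negative limit, negative inhibition meaning the enzyme was activated; inactive = the rest.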

Hexokinase HKDC1 (Homo sapiens), sequence (Q2TB90 whole entry, looked up): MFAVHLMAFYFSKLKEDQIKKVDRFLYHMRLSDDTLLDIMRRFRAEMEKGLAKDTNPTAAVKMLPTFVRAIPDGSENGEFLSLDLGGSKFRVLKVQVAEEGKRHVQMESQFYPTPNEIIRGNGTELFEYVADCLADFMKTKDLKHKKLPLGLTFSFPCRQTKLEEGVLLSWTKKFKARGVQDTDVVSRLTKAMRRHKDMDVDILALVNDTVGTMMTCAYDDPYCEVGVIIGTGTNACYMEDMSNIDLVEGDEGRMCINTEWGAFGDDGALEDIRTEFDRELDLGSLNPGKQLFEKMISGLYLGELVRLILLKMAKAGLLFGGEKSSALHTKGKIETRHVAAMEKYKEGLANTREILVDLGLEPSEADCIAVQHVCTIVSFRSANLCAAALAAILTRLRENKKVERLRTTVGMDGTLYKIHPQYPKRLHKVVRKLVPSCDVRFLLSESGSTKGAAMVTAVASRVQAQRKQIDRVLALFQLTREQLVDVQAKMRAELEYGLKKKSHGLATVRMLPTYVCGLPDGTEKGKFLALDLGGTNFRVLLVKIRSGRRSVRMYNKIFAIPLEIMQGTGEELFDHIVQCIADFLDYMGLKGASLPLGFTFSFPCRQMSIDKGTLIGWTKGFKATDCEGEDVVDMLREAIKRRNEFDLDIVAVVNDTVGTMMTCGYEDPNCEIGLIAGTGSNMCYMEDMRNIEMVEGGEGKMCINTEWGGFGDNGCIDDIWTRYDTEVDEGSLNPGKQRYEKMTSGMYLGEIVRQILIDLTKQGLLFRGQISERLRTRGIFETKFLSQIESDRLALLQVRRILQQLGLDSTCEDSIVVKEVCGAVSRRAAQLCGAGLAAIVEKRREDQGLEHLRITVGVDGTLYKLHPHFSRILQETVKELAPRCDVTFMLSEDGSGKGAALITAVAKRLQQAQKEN

As to `CC(=O)OC1C2(CC3N4C(=O)C5(CO)SSC4(CC31O)C(=O)N5C)OC(C)C(C)(C)C2=O` (configuration not stated), the inhibition was -77% (active).

With `O=C1NC(=O)N(c2ccc(F)cc2)C(=O)/C1=C/c1ccc2c(c1)CCCN2Cc1ccccc1`, the inhibition was 1.36%.
